Laboratory results reported in PubChem BioAssay (NCATS).
Records with an inconclusive call do not appear. The source made the active and inactive calls. Calls come from the whole dose curve; as a rule, active = well fitted curve in the direction sought with a large enough effect; inconclusive = small, poorly fitted or top-dose-only effect, or another doubt; inactive = no such curve, though single readings can be large; an effect the other way counts as inactive or inconclusive.

Experiments:
[1] = Panc-1005 Cancer Cell Toxicity qHTS against the NCATS CANVASS Library (AID 1347349); details: Panc-1005 viability, CellTiter-Glo luminescence, 72 h; series mostly up to 38.3 µM; note: nearly all actives have a fitted effect of over 60% in size; note: potency is the fitted concentration of half-maximal effect
How it was run: (§1)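 Step one: seed 1000 cells per well. Step two: incubate 4 h. Step three: add test compounds in 11 concentrations. Step four: culture 72 h, then add CellTiter-Glo and record luminescence after 15min.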

[2] = SW1088 Cancer Cell Toxicity qHTS against the NCATS CANVASS Library (AID 1347350); details: SW1088 viability, CellTiter-Glo luminescence, 72 h; series mostly up to 38.3 µM; note: nearly all actives have a fitted effect of over 75% in size; note: potency is the fitted concentration of half-maximal effect
How it was run: as §1

[3] = COV-362 Cancer Cell Toxicity qHTS against the NCATS CANVASS Library (AID 1347352); details: COV-362 viability, CellTiter-Glo luminescence, 72 h; series mostly up to 38.3 µM; note: potency is the fitted concentration of half-maximal effect
How it was run: (§2)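 Luminescent ATP read-out (CellTiter-Glo, 15min at room temperature) measures survival after cells face an 11-point compound series for 72 hours at 37 degrees C/5% CO2.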

[4] = UWB1.289-WTBRCA1 Cancer Cell Toxicity qHTS against the NCATS CANVASS Library (AID 1347354); details: UWB1.289-WTBRCA1 viability, CellTiter-Glo luminescence, 72 h; series mostly up to 38.3 µM; note: potency is the fitted concentration of half-maximal effect
How it was run: as §2

[5] = system: NAD(P)H diaphorase (Clostridium kluyveri); assay: Diaphorse counterscreen qHTS: Assay Interference Panel against the NCATS CANVASS Library (AID 1347362); details: Diaphorase enzyme, resazurin to resorufin fluorescence; series mostly up to 57.5 µM
How it was run: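 Clostridium kluyveri diaphorase in PBS + 0.01% Tween-20 preincubated 15 min with compounds. Resazurin and NADH then added for 5 min at room temperature in the dark; resorufin fluorescence read (ex 525, em 598).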

[6] = KB-8-5-11 Cancer Cell Toxicity qHTS against the NCATS CANVASS Library (AID 1347364); details: KB-8-5-11 MDR cells viability, CellTiter-Glo, 72 h; series mostly up to 46.1 µM; note: nearly all actives have a fitted effect of over 75% in size; note: potency is the fitted concentration of half-maximal effect
How it was run: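 Plate 500 KB-8-5-11 cells per well in DMEM + 10% FBS, add compounds by pin transfer, incubate 72 hr at 37C. Add CellTiter-Glo, wait 10 minutes at room temperature, read luminescence.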

[7] = qHTS for H2AX Agonists against the NCATS CANVASS Library (AID 1347378); details: CHO-K1 H2AX phosphorylation, HTRF TR-FRET, 3 h; series mostly up to 76.9 µM;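 note: phospho-H2AX S139 level in CHO-K1 lysates by TR-FRET emission ratio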; note: potency is the fitted concentration of half-maximal effect
How it was run: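 CHO-K1, 1000 cells/well, o/n 37C; cpd several conc, 3 hr 37C, 0.76% DMSO; lyse 30 min RT; cryptate anti-pH2AX(S139) + d2 anti-H2AX, 24 hr RT; HTRF 665/620.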

[8] = qHTS assay for small molecule disruptors of mitochondrial membrane potential screened against the NCATS CANVASS Library (AID 1347389); details: HepG2 mitochondrial membrane potential, m-MPI red/green ratio, 1.5 h; series mostly up to 46.1 µM; note: nearly all actives have a fitted effect of over 60% in size; note: potency is the fitted concentration of half-maximal effect
How it was run: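 HepG2, 2,000 cells/well, attached overnight; compound 1 hr, 37C, 5% CO2; Mito-MPS dye 30 min, 37C; fluorescence 535 nm (monomer) and 590 nm (aggregate); decreased 590/535 ratio = depolarization.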

[9] = Secretion counterscreen for inhibitors of the SERCaMP assay screened against the NCATS CANVASS Library (AID 1347390); details: SH-SY5Y constitutive GLuc secretion, luminescence, 20 h; series mostly up to 76.6 µM;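 note: light from luciferase secreted into medium read as a measure of general secretion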; note: potency is the fitted concentration of half-maximal effect
How it was run: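 SH-SY5Y-GLuc STOP cells; 4 h attach; cpds 0.001 - 77 uM (qHTS, 11 pts), 20 h 37C/5% CO2; coelenterazine in glow buffer; luminescence, 5 s exposure.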

[10] = qHTS for inhibitors of ER calcium dysfunction: SERCaMP assay screened against the NCATS CANVASS Library (AID 1347393); details: SH-SY5Y GLuc-SERCaMP secretion, thapsigargin, luminescence; series mostly up to 76.6 µM; note: nearly all actives have a fitted effect of over 40% in size; note: potency is the fitted concentration of half-maximal effect
How it was run: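 SH-SY5Y GLuc-SERCaMP, 1000 cells/well, 4 h attach; cpd 16 h, 37C/5% CO2; thapsigargin (added as 6x 600 nM) 4 h; coelenterazine; luminescence. Reduced reporter release = ER Ca stabilization.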

[11] = Vero-766 cells viability qHTS against the NCATS CANVASS Library: Counterscreen for Zika virus inhibition assay (AID 1347394); details: Vero 766 viability, CellTiter-Glo luminescence, 72 h; series mostly up to 46.1 µM; note: nearly all actives have a fitted effect of over 60% in size; note: potency is the fitted concentration of half-maximal effect
How it was run: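 Vero 766, no virus; 1000 cells/well; o/n attach; cpd 11-pt; 72 h, 37C, 5% CO2; CTG luminescence; cell-free media wells = 100% inhibition.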

[12] = A2780 Cisplatin Sensitive Ovarian Cancer Cell Toxicity qHTS against the NCATS CANVASS Library (AID 1347353); details: A2780 ovarian cancer viability, ATPLite luminescence, 72 h; series mostly up to 46.1 µM; note: nearly all actives have a fitted effect of over 60% in size; note: potency is the fitted concentration of half-maximal effect
How it was run: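 Luminescent ATP content (ATPLite, 10 min at room temperature) served as the read-out after cells had been exposed to compounds for 72 hours at 37 °C. Dosing followed an 11-point concentration series.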

[13] = G06 Cancer Cell Toxicity qHTS against the NCATS CANVASS Library (AID 1347368); details: G06 dog glioma cells, viability ATP luminescence, 72 h; series mostly up to 46.1 µM; note: nearly all actives have a fitted effect of over 60% in size; note: potency is the fitted concentration of half-maximal effect
How it was run: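 Dog G06 glioma line, 500 cells/well; cpds pin-transferred, 11-pt; 72 hr, 37C/5% CO2; CellTiterGlo luminescence (ATP) endpoint.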

[14] = qHTS for Hypoxia signaling pathway (HIF-1) agonists against the NCATS CANVASS Library (AID 1347375); details: HRE-bla ME-180 cells, HIF-1 beta-lactamase reporter, 17 h; series mostly up to 38.3 µM; note: potency is the fitted concentration of half-maximal effect
How it was run: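 ME-180 HRE-bla reporter cells; 2,000/well, 0.5% dialyzed FBS; cpd added after 5 h, 17 h 37C/5% CO2; CCF4-AM 2 h RT; FRET 460/530 nm; CellTiter-Glo viability same wells, 30 min.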

[15] = qHTS for Inflammasome Signaling Inhibitors: IL-1-beta AlphaLISA screen against the NCATS CANVASS Library (AID 1347379); details: THP-1 LPS/ATP, IL-1B AlphaLISA secretion, 16 h; series mostly up to 57.5 µM;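 note: human THP-1 cells primed with LPS then triggered with ATP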;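 for Potency: secreted IL-1B measured as AlphaLISA emission at 615 nm; potency is the fitted concentration of half-maximal effect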
How it was run: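 THP-1 cells pretreated 1 hr with compound (up to 57.5 uM final), then stimulated with LPS (250 ng/mL final) and ATP (1.25 mM final). Secreted IL-1B measured by AlphaLISA after 16 hr; glyburide as positive control.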

[16] = Cytotoxicity qHTS for assessment of Hepg2 cells membrane integrity screened against the NCATS CANVASS Library (AID 1347387); details: HepG2 LDH release (CytoTox-ONE) fluorescence, 5 h; series mostly up to 46.1 µM
How it was run: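 qHTS, 11-pt conc. series, 0.59 nM - 46 uM final; HepG2 2000 cells/well, overnight attachment; 5 hr compound exposure 37C/5% CO2; CytoTox-ONE, 10 min RT; fluorescence ex560/em590 = LDH from damaged membranes.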

[17] = qHTS for activators of Nrf2/ARE signaling pathway screened against the NCATS CANVASS Library (AID 1347391); details: ARE-bla HepG2, beta-lactamase reporter, 16 h; series mostly up to 46.1 µM; note: nearly all actives have a fitted effect of over 60% in size; note: potency is the fitted concentration of half-maximal effect
How it was run: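 Plate ARE-bla HepG2 cells at 2000/well and let them settle 5 h. Pin-transfer compounds in DMSO, incubate 16 h at 37C. Load CCF4 for 2 h at room temperature and read blue/green fluorescence.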

[18] = qHTS for inhibitors of Wild type Zika virus screened against the NCATS CANVASS Library (AID 1347396); details: Vero cells, Zika virus CPE, CellTiter-Glo, 72 h; series mostly up to 45.9 µM;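 note: ATP luminescence of surviving cells so rescue from viral cell killing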
How it was run: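 Luminescent CellTiter Glo read-out of virus-induced cytotoxicity, 72 h post-infection, in Vero 766 cells. Compounds were tested at 11 concentrations; uninfected, vehicle-treated wells defined 100% inhibition.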

[19] = DH5-alpha competent E. coli microbial cell viability qHTS against the NCATS CANVASS Library (AID 1347377); details: BacTiter-Glo ATP luminescence, overnight; series mostly up to 46.1 µM
How it was run: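 qHTS, 11-pt; E. coli DH5-alpha, 0.2 OD; o/n 37C/5% CO2; BacTiter-Glo, 20 min RT; luminescence.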

[20] = qHTS for activators of dead-cell proteases activity screened against the NCATS CANVASS Library (AID 1347392); details: HepG2 cytotoxicity, dead-cell protease luminescence, 5 h; series mostly up to 46.1 µM;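 note: luminescence from protease leaking out of membrane-damaged cells cleaving impermeant substrate; rising signal means more cytotoxicity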
How it was run: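 HepG2 cells, 2000/well, attached 18 h at 37C, then exposed to compounds (11-point qHTS) for 5 h. Dead-cell protease release read as luminescence from cell-impermeant AAF-aminoluciferin substrate after 15 min at room temperature.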

Measured: Potency

CCC[C@@H](C)/C=C(\C)[C@H](O)[C@H](C)/C=C/CC[C@@H](O)[C@H](C)[C@H](O)[C@H](C)[C@H](O)[C@H](C)[C@H]1O[C@H]([C@H](C)C(=O)O)CC[C@@H]1C
active: [1] 4.21 µM | [2] 2.11 µM | [3] 5.94 µM | [4] 13.3 µM | [6] 11.8 µM | [8] 20.9 µM | [9] 38.4 µM | [11] 9.33 µM
inactive: [5] | [7] | [10]

CN1CC[C@]2(c3cccc4c3N[C@@H]3N(C)CC[C@]43[C@@]34CCN(C)[C@@H]3Nc3ccccc34)c3ccccc3N[C@H]12
active: [1] 16.8 µM | [3] 13.3 µM | [12] 14.8 µM | [6] 16.6 µM | [13] 3.72 µM | [15] 24.3 µM | [11] 26.3 µM
not listed: [2] | [4] | [9] | [19] | [20]
inactive: all other assays above

CC1=CC2=C[C@H](C)C[C@@]23OC(=C(C)C3=O)CC(C)(C)/C=C/C1=O
inactive: [5] | [19] | [10]
active: [1] 0.943 µM | [2] 5.95 µM | [12] 0.209 µM | [4] 11.8 µM | [6] 2.09 µM | [13] 0.833 µM | [14] 5.29 µM | [7] 1.72 µM | [15] 1.09 µM | [8] 5.24 µM | [9] 1.93 µM | [17] 0.0741 µM

CCCCCC[C@H](CCCCC[C@@H](O)C(N)=O)OC(=O)[C@@H]1CC=CN1C(=O)c1ccccc1O
not listed: [2] | [4] | [5] | [12] | [13] | [19]
inactive: all other assays above

COc1ccc(/C=C2\COc3cc(O)ccc3C2=O)cc1
active: [12] 14.8 µM | [8] 20.9 µM | [17] 8.31 µM
not listed: [1] | [2] | [6] | [10] | [15] | [18]
inactive: all other assays above

CC1(C)CC[C@]2(C(=O)O)CC[C@]3(C)C(=CC[C@@H]4[C@@]5(C)C[C@@H](O)[C@H](O)C(C)(C)[C@@H]5CC[C@]43C)[C@@H]2C1
active: [2] 14.9 µM
inactive: [3] | [13] | [19] | [15] | [8] | [9] | [17]

C/C=C1/CC[C@@H]2c3[nH]c4ccccc4c3CCN2C1
active: [10] 19.3 µM
not listed: [1] | [17]
inactive: all other assays above

C=C1C[C@@]23C=CC(=O)[C@@](C)(CCCC(C)C(=O)O)[C@@H]2C[C@@H]1CC3 (some centres undefined)
active: [17] 16.6 µM
not listed: [2] | [13]
inactive: all other assays above

CCCCCCC[C@@H](C/C=C/CCC(=O)NCCc1c[nH]c2ccccc12)OC
active: [10] 34.3 µM | [11] 23.4 µM
not listed: [2] | [8] | [18] | [19]
inactive: all other assays above
